Our source for the Percent Effect values is ChEMBL document CHEMBL3988442, “University of Dundee, Small-Polar-MMV Screening Library” (2021).

For some of these results: Entries with a potency or affinity are not part of this list.

What all share (design): scale not given: direction of the effect not stated beside the values
The target of assay [1] is Protein translocase subunit SecA (Escherichia coli (strain K12)) (UniProt P10408). The assay is described as follows: Assay to Identify E. coli SecA ATPase Inhibitors. It counts as functional. The following applies: 30 µM.
Chain of Protein translocase subunit SecA (Escherichia coli (strain K12)) (P10408 whole entry): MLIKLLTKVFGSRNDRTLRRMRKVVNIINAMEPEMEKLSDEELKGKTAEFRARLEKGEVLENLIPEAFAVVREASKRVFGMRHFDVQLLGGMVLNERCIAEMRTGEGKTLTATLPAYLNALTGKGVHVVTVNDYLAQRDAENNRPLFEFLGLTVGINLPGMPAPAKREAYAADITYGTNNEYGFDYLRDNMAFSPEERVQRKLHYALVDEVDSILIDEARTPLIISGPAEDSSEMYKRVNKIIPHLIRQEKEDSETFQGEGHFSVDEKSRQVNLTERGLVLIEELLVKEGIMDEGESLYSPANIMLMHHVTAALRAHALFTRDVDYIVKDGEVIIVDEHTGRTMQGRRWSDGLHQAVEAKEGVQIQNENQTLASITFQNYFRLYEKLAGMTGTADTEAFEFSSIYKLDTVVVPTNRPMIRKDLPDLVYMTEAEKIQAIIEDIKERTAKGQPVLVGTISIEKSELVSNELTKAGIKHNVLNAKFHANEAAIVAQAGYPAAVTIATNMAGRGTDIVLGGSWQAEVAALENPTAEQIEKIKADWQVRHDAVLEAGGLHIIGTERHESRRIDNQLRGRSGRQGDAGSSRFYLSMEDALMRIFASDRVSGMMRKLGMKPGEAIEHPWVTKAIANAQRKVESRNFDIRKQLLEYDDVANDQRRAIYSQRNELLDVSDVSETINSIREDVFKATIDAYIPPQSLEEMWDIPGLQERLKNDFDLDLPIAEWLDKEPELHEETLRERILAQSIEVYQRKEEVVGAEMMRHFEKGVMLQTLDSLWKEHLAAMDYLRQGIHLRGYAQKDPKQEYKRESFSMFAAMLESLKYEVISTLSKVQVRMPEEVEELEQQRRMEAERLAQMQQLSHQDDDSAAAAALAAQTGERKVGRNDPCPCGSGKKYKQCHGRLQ
Assay [2] concerns the target T1, Ubiquitin-activating enzyme e1, putative (Leishmania donovani (strain BPK282A1)) (UniProt E9BSI1).
T1 sequence (whole entry): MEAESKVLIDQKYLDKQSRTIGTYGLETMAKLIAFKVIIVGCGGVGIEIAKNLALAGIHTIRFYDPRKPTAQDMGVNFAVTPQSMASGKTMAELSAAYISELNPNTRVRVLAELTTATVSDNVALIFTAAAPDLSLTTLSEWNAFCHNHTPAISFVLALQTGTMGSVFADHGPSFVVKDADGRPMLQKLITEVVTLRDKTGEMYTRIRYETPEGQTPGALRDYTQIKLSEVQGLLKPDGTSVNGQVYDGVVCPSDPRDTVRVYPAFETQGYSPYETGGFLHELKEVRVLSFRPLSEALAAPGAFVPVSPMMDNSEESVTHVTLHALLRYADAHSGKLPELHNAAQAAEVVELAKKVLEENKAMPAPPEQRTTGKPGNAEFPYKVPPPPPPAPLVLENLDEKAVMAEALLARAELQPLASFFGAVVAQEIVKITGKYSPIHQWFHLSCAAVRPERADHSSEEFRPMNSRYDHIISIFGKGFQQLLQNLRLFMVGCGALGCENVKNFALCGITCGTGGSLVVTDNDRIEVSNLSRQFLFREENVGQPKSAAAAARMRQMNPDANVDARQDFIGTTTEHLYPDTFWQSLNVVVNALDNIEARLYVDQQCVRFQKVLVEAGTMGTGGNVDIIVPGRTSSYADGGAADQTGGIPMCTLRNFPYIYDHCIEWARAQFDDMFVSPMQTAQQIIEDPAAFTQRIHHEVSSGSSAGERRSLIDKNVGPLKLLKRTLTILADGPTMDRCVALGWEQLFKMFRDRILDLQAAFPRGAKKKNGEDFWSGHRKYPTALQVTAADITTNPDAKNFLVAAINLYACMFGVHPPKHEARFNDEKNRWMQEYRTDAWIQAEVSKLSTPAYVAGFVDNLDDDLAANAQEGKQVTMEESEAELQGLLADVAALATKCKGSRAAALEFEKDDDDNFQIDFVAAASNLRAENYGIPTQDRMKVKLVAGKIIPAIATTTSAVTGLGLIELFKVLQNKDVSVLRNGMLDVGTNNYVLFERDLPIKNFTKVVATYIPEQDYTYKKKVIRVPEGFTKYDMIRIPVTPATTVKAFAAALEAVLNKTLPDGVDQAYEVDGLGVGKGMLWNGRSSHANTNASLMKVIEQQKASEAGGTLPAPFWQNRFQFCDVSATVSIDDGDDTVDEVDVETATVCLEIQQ
Kind of assay: Leishmania donovani Ubiquitin Activating Enzyme (LdE1). The conditions noted are these: 30 µM. The class given is functional.

The target of assay [3] is AMP-activated protein kinase, AMPK (Homo sapiens) (UniProt P54646+O43741+P54619+Q9UGJ0+Q9Y478+Q13131+Q9UGI9). Kind of assay: AMP-dependent Kinase enzyme assay. An in vitro enzyme assay that detects ADP turnover that is directly proportional to AMPK activity. This uses naive AMPK that is activated during the assay with MK-8722. It counts as functional. The following applies: 30 µM.

The target in assay [4] is Sialic acid-binding Ig-like lectin 9 (Homo sapiens) (UniProt Q9Y336). The assay is described as follows: Hs-Siglec9 ALPHAscreen SOP 20170721. The following applies: 10 µM. (Alpha assays give light when donor and acceptor beads are brought close together.)
Chain of Sialic acid-binding Ig-like lectin 9 (Homo sapiens) (Q9Y336 whole entry): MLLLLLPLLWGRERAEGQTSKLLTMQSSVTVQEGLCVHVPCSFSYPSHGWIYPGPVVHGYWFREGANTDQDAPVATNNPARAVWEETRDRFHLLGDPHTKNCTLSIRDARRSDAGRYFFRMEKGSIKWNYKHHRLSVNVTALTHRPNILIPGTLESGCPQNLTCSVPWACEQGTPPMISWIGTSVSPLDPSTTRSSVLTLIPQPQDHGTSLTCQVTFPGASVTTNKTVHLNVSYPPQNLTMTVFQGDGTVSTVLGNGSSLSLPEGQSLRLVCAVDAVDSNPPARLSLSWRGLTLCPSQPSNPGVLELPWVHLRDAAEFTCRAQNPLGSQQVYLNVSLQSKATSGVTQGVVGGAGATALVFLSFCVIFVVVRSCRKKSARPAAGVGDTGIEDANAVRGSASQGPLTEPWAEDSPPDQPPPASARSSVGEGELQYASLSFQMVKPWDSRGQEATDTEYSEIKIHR
The next assay deals with Trypanosoma cruzi. The assay is described as follows: Trypanosoma cruzi phosphomannomutase and mannose-1-phosphate guanylyltransferase assay. The class given is functional. The following applies: 10 µM.
Assay [5] deals with T2, Arginase-2, mitochondrial (Homo sapiens) (UniProt P78540).
T2 sequence (whole entry): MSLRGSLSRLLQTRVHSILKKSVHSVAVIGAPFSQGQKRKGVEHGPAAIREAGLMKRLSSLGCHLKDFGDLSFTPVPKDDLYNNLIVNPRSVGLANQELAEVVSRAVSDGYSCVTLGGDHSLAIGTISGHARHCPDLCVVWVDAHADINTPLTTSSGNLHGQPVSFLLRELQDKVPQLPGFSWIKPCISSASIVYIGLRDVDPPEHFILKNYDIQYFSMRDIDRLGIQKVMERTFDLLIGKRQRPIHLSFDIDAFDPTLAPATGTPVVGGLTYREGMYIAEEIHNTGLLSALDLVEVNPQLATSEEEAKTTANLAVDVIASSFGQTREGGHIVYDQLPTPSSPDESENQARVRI
The assay is described as follows: in vitro enzyme assay to detect the production of urea directly proportional to the activity of Arginase II. Note: in the data most compounds retested in dose-response had high values. It counts as functional. The conditions noted are these: 33.3 µM.

For assay [6], the target named is T3, Proteasome subunit beta (Trypanosoma cruzi) (UniProt O96673).
T3 sequence (whole entry): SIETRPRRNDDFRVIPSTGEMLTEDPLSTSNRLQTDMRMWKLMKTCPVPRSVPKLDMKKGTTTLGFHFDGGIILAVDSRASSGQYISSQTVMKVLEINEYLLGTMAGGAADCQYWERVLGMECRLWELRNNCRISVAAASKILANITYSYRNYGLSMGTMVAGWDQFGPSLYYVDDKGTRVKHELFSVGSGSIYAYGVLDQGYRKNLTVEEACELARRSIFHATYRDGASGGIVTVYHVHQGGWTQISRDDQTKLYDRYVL
The assay is described as follows: Trypanosoma cruzi proteasome chymotrypsin-like activity (TcProtChymo) assay. Note: in the data most compounds retested in dose-response had high values. It counts as functional. The conditions noted are these: 9.37 µM.

The species named for a further assay is Homo sapiens. Kind of assay: To identify inhibition of the IFN signalling (Jak-Stat) pathway via expression of an eGFP reporter gene under the control of an IFN-stimulated response element (ISRE) containing MxA promoter. It counts as functional. The following applies: 30 µM. Background: A reporter such as luciferase makes a cellular process visible.
Assay [7] deals with T4, Tyrosyl-tRNA synthetase, putative (Trypanosoma cruzi (strain CL Brener)) (UniProt Q4DSP6).
T4 sequence (whole entry): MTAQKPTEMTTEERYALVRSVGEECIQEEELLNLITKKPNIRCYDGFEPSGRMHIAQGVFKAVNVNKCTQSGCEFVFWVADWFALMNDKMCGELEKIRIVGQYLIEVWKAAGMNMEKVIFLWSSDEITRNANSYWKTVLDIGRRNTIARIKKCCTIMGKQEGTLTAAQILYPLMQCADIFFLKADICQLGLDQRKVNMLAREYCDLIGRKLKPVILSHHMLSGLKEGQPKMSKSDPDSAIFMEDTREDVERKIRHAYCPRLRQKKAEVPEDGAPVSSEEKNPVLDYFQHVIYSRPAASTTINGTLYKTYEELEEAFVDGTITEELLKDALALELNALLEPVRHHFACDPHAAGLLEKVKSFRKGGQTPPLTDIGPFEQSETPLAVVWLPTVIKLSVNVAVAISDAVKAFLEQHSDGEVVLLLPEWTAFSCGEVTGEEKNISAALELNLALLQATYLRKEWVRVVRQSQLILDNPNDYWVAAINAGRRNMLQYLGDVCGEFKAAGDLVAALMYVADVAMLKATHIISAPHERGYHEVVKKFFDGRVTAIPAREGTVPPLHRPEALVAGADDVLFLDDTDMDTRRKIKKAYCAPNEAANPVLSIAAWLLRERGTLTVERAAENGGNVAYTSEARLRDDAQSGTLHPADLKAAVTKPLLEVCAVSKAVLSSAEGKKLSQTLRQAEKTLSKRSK
The assay is described as follows: Trypanosoma cruzi tyrosyl tRNA synthetase (TcYRS) _High Tyrosine SOP. Note: in the data most compounds retested in dose-response had high values. The class given is functional. The conditions noted are these: 30 µM.

In assay [8] the target is T4, Tyrosyl-tRNA synthetase, putative (Trypanosoma cruzi (strain CL Brener)). The assay is described as follows: Trypanosoma cruzi tyrosyl tRNA synthetase (TcYRS) SOP. The class given is functional. The following applies: 30 µM.
Assay [9] deals with Chromo domain-containing protein 1 (Saccharomyces cerevisiae (strain ATCC 204508 / S288c) (Baker's yeast)) (UniProt P32657). The assay is described as follows: ScCHD-1 Enzyme Inhibition Assay. Note: in the data most compounds retested in dose-response had high values. The conditions noted are these: 30 µM. It counts as functional.
Chain of Chromo domain-containing protein 1 (Saccharomyces cerevisiae (strain ATCC 204508 / S288c) (Baker's yeast)) (P32657 whole entry, the tested form may be a part): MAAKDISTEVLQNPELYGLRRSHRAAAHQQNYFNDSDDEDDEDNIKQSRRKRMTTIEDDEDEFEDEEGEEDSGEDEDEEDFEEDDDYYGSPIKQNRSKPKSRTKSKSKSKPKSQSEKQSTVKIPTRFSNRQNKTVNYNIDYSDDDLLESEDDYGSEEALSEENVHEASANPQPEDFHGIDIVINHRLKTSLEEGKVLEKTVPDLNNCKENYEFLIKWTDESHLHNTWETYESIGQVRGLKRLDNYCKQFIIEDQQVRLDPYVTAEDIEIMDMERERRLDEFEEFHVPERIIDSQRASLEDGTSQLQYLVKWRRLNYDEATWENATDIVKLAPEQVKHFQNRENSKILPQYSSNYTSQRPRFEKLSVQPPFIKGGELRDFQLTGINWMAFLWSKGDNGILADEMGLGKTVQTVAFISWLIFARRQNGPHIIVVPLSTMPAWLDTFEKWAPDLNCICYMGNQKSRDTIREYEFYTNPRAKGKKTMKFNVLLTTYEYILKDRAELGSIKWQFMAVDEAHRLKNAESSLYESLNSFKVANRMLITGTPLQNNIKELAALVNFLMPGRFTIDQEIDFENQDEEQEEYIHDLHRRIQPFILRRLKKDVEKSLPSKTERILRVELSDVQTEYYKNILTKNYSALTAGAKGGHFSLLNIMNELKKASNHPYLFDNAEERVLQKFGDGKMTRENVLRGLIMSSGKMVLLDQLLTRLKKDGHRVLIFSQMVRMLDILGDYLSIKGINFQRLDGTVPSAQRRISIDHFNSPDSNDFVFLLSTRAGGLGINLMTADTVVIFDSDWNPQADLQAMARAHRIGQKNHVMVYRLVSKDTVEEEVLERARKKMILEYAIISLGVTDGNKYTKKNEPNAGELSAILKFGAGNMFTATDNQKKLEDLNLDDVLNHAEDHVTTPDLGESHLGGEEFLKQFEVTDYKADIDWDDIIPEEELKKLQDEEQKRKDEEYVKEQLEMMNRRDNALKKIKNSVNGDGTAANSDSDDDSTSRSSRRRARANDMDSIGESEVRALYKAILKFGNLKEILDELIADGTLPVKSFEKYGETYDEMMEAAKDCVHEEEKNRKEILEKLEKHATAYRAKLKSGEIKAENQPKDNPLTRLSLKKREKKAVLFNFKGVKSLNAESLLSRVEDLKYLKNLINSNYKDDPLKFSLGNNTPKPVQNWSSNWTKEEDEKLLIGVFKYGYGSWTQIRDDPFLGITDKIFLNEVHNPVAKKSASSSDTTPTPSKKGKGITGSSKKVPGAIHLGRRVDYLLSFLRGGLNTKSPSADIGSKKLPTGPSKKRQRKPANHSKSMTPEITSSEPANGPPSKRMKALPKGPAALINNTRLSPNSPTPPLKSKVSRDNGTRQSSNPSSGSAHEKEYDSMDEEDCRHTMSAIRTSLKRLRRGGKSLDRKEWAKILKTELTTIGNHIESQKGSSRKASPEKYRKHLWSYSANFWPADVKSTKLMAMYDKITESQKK

With `Cc1noc(C)c1-c1cnc(CC2CCN(C(=O)c3cc[nH]n3)C2)cn1` (stereo not drawn), the Percent Effect in assay [1] is -0.461%; in assay [2], 9.46%; in [3], 11.7%; in assay [4], -4.31%; in the assay with Trypanosoma cruzi, -2.37%; in assay [5], -2.09%. The Percent Effect in assay [6] is 7.02%; in the assay filed under Homo sapiens, 3.9%; in assay [7] it was 8.6%; in [8], 14.3%; in [9], -9.57%.

Turning to `CC(NC(=O)NCCn1ccnc1)c1ccc2c(c1)NC(=O)CO2` (stereo not drawn), the Percent Effect in assay [1] is -4.14%; in [2], 10.1%; in assay [3], 1.48%; in [4], 0.18%; with Trypanosoma cruzi, -7.65%; in assay [5] it was -1.52%. For the same compound, the Percent Effect in [6] was -0.409%; in the assay listed under Homo sapiens, 17.8%; in assay [7], 0.493%; in assay [8], 13.9%; in assay [9], -1.54%.

Turning to `Cc1csc(Nc2cc(C3CCCCN3C)nc(C)n2)n1` (stereo not drawn), the Percent Effect in assay [1] was 1.97%; in assay [2], 8%; in [3], 7.4%; in assay [4], -13.6%; in the assay with Trypanosoma cruzi it was -5.71%; in assay [5] it was 3.5%. The Percent Effect in [6] is 17.5%; in the assay listed under Homo sapiens, 14.7%; in [7], 4.25%; in assay [8], 6.41%; in assay [9], -0.0696%.

As for `CSc1ccc(C(CN)N2CCc3sccc3C2)cc1` (stereo not drawn), the Percent Effect in [1] was 0.534%; in [2] it was -15.8%; in [3], -4.11%; in assay [4] it was -9.22%; in the assay with Trypanosoma cruzi, 3.6%; in assay [5], -5.92%. Also, the Percent Effect in assay [6] turned out to be 6.42%; in the assay listed under Homo sapiens, 39.7%; in assay [7] it was 17%; in assay [8] it was 28.6%; in assay [9], 1.73%.

`Cn1c(CC2CCS(=O)(=O)C2)nnc1SCCOc1ccccc1F` (stereo not drawn): the Percent Effect was -0.675% in assay [1]; 2.7% in assay [2]; 2.63% in assay [3]; 12.8% in assay [4]; 2.64% in the assay on Trypanosoma cruzi; 30.5% in assay [5]. In addition, the Percent Effect in assay [6] is 2.15%; in the assay listed under Homo sapiens, -9.3%; in assay [7] it was -2.15%; in [8], 6.17%; in assay [9], -9.15%.

Take `CC(NC(=O)NCCCN1CCCCCC1)c1nncn1C` (stereo not drawn): the Percent Effect in assay [1] is -2.66%; in [2], 10.8%; in assay [3], -6.67%; in [4] it was 18.7%; in the assay on Trypanosoma cruzi, 6.78%; in [5] it was -6.47%. For the same compound, the Percent Effect in assay [6] was -5.03%; in the assay filed under Homo sapiens, 18%; in assay [7], 5.94%; in [8] it was 18.3%; in assay [9] it was -3.61%.

In the case of `COc1nc(C)c(C(=O)N(C)Cc2nc(-c3ccccn3)no2)s1`, the Percent Effect in assay [1] is -2.52%; in [2], 13.3%; in [3], -11.2%; in assay [4], 4.23%; in the assay with Trypanosoma cruzi, 4.97%; in assay [5], -3.65%. Besides, the Percent Effect in assay [6] was 18.3%; in the assay filed under Homo sapiens it was -0.294%; in assay [7], 6.01%; in assay [8], 13.6%; in assay [9], -0.207%.

With `NC(=O)NCC(=O)N1C[C@H]2CC[C@@H]1CN(C1Cc3ccccc3C1)C2`, the Percent Effect in assay [1] was -3.92%; in assay [2] it was 10.8%; in assay [3], -25.8%; in assay [4] it was 17.9%; with Trypanosoma cruzi, -0.88%; in [5] it was -3.23%. In addition, the Percent Effect in [6] is 14%; in the assay filed under Homo sapiens, 3.96%; in [7] it was 5.38%; in assay [8], 13.6%; in assay [9], -4.63%.
